# Measurements published in PubChem BioAssay AID651558 (National Center for Advancing Translational Sciences (NCATS), 2012).
# The campaign covered roughly 1,200 compounds. About 480 (40%) were called active. Not shown: some 29% with an inconclusive outcome. Calls come from the whole dose curve; as a rule, active = well fitted inhibition curve with a large enough effect; inconclusive = small, poorly fitted or top-dose-only effect; inactive = no such curve, though single readings can be large or run the other way. The list shows a part of the results.
# Assay: qHTS Assay to Find Inhibitors of Chronic Active B-Cell Receptor Signaling: Hit Validation in Primary Screen; note: nearly all actives have a fitted effect of over 75% in size
# Conditions: ABC-DLBCL IkB-luc/CBR ratio luminescence, 4 h; series mostly up to 46.1 µM
# Method in brief: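 Concentration series (3 nM to 46 uM) tested on TMD8 cells induced with doxycycline for 4 h. Filter-corrected green (IkBa fusion) over red (unfused) luciferase signal; Data were normalised to 10 uM MG-132 and untreated cell wells.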
# Potency is the fitted concentration of half-maximal effect.
row,SMILES,Potency
1,CCc1ccccc1NC(=S)N=Nc1c(O)n(C)c2ccc(S(=O)(=O)N3CCOCC3)cc12,inactive
2,O=C(Oc1ccc(Cl)c2cccnc12)C12CC3CC(CC(C3)C1)C2,inactive
3,Cc1ccc2c(c1)C(=O)C(=O)N2CCOc1ccccc1,20.6 µM (active)
4,COc1cc2c(c(OC)c1OC)-c1ccc(OC)c(=O)cc1[C@@H](NC(C)=O)CC2,0.206 µM (active)
5,Cc1ccc(/C=N/NC(=O)c2cc(-c3ccncc3)nc3ccccc23)o1,5.17 µM (active)
6,COc1ccc(OC)c(Nc2c3c(nc4ccccc24)CCC3)c1,14.6 µM (active)
7,CC1(C)N=c2ccc([N+](=O)[O-])c(N)c2=[N+]1[O-],inactive
8,Cc1nc2c(-c3ccccc3)c[nH]n2c(=O)c1Cc1ccccc1,inactive
9,COc1cc2c(cc1OC)-c1cc(Nc3ccc(C)cc3)nc(=O)n1CC2,18.4 µM (active)
10,Oc1[nH]c2ccccc2c1N=NC(=S)N1CCOCC1,inactive
11,CC(/C=N/NC(=O)c1cc(-c2ccncc2)nc2ccccc12)=C\c1ccco1,1.64 µM (active)
12,Cc1ccccc1C(=O)Oc1ccc2ccc(O)cc2c1,inactive
13,CCOC(=O)C(NCc1ccccc1)(NC(=O)c1ccccc1)C(F)(F)F (centres undefined),inactive
14,COc1ccc(-c2cc(C(=O)N/N=C(\C)c3cccnc3)c3ccccc3n2)cc1,inactive
15,COc1ccc(C(=O)c2cc([N+](=O)[O-])ccc2N2CCOCC2)cc1,2.06 µM (active)
16,Cc1ccc(S(=O)(=O)n2cc(-c3ccccc3)c3ccccc32)cc1,3.26 µM (active)
17,CCC1=Nc2cc(C(=O)NCCCOC(C)C)ccc2Sc2ccc(C)cc21,2.59 µM (active)
18,O=Cc1ccc(O)c2ncccc12,inactive
19,S=C(Nc1ccccc1Cl)N(Cc1ccccc1)Cc1ccccn1,inactive
20,CNC(=S)N/N=C(\C)c1ccc(Cl)s1,inactive
21,Cc1ccc(NC(=S)NNC(C)(C)C)cc1,inactive
22,O=C(Oc1ccc(F)cc1C(=O)/C=C/c1cccs1)c1cccc([N+](=O)[O-])c1,1.46 µM (active)
23,Cc1cccc(C)c1-n1c(C)cc(/C=N/NC(N)=S)c1C,inactive
24,COc1ccc(C(=O)Nc2ccc(-n3nncc3-c3ccc(OC)c(OC)c3)cc2)cc1,2.06 µM (active)
25,COc1cc(C(=O)N/N=C(\C)c2ccc3c(c2)OCO3)cc(OC)c1OC,18.4 µM (active)
26,O=C(CSc1ncn[nH]1)Nc1nnc(-c2ccccc2)s1,0.231 µM (active)
27,CCOc1ccc(N(CC(=O)Nc2ccccc2C)S(=O)(=O)c2c(C)noc2C)cc1,14.6 µM (active)
28,O=C1NC(=O)C(=C2CCCCCC2)S1,inactive
29,CCOC(=O)N1CCC(NC(=O)c2ccc3c(c2)N=C(C)c2c(C)ccc(C)c2S3)CC1,6.51 µM (active)
